This is an account of results in ChEMBL document CHEMBL1961873, “Compounds: GSK PKIS; Assays: Nanosyn kinase panel” (2012).

Assay [1] addresses Fibroblast growth factor receptor 4 (Homo sapiens) (UniProt P22455). To be noted: at 1 µM.
For assay [2], the target named is Tyrosine-protein kinase Fgr (Homo sapiens) (UniProt P09769). To be noted: at 0.1 µM.
Assay [3] shares this target. To be noted: at 1 µM.
Assay [4] addresses Vascular endothelial growth factor receptor 1 (Homo sapiens) (UniProt P17948). To be noted: at 0.1 µM.
For assay [5] the target is unchanged. Conditions: at 1 µM.
Assay [6] has as its target Receptor-type tyrosine-protein kinase FLT3 (Homo sapiens) (UniProt P36888). To be noted: at 0.1 µM.
Assay [7] shares this target. To be noted: at 1 µM.
Assay [8] deals with T1, Receptor-type tyrosine-protein kinase FLT3 (Homo sapiens), P36888 [D835Y].
T1 sequence (whole entry): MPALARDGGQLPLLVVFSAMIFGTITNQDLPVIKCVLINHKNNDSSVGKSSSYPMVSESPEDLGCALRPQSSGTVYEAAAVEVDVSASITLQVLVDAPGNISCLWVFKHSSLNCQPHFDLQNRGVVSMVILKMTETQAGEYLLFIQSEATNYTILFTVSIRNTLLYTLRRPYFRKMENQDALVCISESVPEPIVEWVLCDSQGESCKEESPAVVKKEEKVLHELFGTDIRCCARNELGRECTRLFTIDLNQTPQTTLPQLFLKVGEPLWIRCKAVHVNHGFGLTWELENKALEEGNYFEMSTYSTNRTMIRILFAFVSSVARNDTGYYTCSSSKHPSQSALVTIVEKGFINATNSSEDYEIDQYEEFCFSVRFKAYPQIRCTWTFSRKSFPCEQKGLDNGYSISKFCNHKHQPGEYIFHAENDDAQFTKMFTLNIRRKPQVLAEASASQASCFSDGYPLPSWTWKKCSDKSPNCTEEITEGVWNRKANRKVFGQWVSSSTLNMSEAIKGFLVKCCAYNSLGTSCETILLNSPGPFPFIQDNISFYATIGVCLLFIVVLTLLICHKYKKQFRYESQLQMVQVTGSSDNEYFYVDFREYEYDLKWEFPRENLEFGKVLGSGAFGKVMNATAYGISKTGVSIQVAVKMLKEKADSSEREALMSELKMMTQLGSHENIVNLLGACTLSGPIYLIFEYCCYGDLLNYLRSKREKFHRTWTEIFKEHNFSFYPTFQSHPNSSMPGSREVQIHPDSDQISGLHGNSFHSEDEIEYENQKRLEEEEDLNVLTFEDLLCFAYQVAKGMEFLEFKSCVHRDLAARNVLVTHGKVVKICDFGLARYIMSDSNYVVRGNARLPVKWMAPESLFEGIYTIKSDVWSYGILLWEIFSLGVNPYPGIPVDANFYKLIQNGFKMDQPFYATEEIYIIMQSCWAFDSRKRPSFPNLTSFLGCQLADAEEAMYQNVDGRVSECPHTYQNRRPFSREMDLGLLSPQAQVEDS
To be noted: at 0.1 µM.

Assay [9] concerns the target Non-receptor tyrosine-protein kinase TYK2 (Homo sapiens) (UniProt P29597). To be noted: at 1 µM.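 Also: values are mean percent inhibition of TYK2 kinase.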
For assay [10], the target named is T2, Tyrosine-protein kinase receptor TYRO3 (Homo sapiens) (UniProt Q06418).
T2 sequence (whole entry): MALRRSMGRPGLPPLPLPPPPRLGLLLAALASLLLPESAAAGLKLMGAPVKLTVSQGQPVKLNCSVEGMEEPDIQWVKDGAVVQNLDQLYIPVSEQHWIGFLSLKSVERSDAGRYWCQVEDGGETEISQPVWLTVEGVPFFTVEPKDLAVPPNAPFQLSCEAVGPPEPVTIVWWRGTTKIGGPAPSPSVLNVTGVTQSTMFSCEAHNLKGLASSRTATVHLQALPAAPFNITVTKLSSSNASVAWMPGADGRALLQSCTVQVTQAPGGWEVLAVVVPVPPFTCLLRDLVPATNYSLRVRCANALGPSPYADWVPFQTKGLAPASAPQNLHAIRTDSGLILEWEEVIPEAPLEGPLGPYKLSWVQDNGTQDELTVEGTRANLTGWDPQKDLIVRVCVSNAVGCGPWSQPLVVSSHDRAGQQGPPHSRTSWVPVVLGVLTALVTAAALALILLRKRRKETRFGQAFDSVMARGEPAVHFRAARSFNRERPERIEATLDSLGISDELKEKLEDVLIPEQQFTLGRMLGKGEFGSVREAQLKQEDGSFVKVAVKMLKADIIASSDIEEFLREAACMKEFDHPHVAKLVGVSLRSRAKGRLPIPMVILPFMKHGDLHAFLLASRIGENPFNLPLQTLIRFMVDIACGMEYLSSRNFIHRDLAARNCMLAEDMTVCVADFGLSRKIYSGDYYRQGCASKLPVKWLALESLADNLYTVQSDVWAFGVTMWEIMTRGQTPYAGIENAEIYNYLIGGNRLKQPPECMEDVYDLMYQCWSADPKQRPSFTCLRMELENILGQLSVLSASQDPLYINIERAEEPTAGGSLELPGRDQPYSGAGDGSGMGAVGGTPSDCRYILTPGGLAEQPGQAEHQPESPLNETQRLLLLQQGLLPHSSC
Conditions: at 0.1 µM.

Assay [11] addresses T2, Tyrosine-protein kinase receptor TYRO3 (Homo sapiens). Conditions: at 1 µM.
The target in assay [12] is Tyrosine-protein kinase Yes (Homo sapiens) (UniProt P07947). To be noted: at 0.1 µM.
Assay [13] has the same target. To be noted: at 1 µM.
In assay [14] the target is T3, Tyrosine-protein kinase ZAP-70 (Homo sapiens) (UniProt P43403).
T3 sequence (whole entry): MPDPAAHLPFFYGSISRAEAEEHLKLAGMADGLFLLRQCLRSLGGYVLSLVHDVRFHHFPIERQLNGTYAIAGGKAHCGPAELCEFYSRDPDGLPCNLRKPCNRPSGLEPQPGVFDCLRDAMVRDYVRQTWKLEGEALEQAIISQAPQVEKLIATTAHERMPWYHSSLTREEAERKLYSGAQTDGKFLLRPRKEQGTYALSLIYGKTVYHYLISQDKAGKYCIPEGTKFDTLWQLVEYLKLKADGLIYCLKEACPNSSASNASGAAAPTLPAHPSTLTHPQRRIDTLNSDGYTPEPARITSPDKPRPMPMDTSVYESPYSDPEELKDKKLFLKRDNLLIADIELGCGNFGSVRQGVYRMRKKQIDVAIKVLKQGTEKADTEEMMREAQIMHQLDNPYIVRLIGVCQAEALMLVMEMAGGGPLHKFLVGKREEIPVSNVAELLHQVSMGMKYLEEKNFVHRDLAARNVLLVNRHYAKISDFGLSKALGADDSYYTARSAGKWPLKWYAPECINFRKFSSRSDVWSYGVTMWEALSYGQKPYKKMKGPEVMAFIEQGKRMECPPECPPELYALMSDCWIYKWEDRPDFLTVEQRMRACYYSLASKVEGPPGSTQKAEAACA
Conditions: at 0.1 µM.

For assay [15], the target named is T3, Tyrosine-protein kinase ZAP-70 (Homo sapiens). Conditions: at 1 µM.
In assay [16] the target is Serine/threonine-protein kinase B-raf (Homo sapiens) (UniProt P15056). To be noted: at 0.1 µM.
Chain of Serine/threonine-protein kinase B-raf (Homo sapiens) (P15056 whole entry): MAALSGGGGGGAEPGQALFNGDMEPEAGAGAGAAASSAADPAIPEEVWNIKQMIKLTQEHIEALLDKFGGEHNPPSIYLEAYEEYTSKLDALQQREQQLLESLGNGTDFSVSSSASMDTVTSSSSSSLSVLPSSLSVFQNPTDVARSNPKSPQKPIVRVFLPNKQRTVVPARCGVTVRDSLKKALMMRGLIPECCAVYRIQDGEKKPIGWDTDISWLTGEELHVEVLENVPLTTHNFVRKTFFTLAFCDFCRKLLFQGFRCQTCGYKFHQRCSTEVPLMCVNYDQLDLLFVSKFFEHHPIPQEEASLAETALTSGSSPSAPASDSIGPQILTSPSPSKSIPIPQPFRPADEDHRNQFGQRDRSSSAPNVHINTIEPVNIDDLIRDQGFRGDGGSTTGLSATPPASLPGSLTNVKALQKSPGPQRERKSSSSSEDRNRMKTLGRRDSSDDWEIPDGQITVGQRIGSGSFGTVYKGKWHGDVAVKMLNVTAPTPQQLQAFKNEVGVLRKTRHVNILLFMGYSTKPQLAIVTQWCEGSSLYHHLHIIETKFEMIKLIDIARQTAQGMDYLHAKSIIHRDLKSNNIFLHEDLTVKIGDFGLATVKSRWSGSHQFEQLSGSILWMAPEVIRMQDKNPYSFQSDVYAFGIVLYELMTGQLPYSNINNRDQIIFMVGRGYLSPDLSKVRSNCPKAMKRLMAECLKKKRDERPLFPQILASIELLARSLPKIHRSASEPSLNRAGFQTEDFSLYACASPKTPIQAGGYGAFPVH
The target is the same in assay [17]. Conditions: at 1 µM.
The test system of assay [18] is Serine/threonine-protein kinase B-raf (Homo sapiens), P15056 [V600E]. Conditions: at 0.1 µM.
Chain of Serine/threonine-protein kinase B-raf (Homo sapiens), P15056 [V600E] (P15056 whole entry V600E): as the sequence (P15056 whole entry) above, with V600E counted along it
Assay [19] shares this test system. To be noted: at 1 µM.
The target of assay [20] is RAF proto-oncogene serine/threonine-protein kinase (Homo sapiens) (UniProt P04049). Conditions: at 0.1 µM.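 Also: values are mean CRAF kinase inhibition from profiling of the GSK Published Kinase Inhibitor Set.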
Chain of RAF proto-oncogene serine/threonine-protein kinase (Homo sapiens) (P04049 whole entry): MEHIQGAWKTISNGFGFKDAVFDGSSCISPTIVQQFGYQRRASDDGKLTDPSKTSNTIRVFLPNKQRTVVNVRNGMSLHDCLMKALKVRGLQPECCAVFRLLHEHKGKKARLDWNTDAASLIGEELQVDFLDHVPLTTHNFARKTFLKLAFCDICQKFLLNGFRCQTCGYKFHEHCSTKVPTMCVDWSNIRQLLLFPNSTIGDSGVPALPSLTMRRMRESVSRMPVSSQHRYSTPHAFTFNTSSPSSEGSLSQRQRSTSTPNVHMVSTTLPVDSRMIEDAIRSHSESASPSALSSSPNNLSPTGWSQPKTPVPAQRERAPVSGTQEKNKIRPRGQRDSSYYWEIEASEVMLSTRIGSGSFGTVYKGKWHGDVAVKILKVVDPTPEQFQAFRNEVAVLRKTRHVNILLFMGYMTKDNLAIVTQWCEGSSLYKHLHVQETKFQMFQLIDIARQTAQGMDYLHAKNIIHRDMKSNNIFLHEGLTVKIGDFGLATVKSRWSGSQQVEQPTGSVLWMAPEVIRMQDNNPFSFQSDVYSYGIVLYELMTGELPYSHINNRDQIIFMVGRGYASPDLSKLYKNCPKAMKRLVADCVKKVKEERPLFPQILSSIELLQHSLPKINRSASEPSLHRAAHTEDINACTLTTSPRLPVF

The structures appear in SMILES notation.

Chain of Vascular endothelial growth factor receptor 1 (Homo sapiens) (P17948 whole entry): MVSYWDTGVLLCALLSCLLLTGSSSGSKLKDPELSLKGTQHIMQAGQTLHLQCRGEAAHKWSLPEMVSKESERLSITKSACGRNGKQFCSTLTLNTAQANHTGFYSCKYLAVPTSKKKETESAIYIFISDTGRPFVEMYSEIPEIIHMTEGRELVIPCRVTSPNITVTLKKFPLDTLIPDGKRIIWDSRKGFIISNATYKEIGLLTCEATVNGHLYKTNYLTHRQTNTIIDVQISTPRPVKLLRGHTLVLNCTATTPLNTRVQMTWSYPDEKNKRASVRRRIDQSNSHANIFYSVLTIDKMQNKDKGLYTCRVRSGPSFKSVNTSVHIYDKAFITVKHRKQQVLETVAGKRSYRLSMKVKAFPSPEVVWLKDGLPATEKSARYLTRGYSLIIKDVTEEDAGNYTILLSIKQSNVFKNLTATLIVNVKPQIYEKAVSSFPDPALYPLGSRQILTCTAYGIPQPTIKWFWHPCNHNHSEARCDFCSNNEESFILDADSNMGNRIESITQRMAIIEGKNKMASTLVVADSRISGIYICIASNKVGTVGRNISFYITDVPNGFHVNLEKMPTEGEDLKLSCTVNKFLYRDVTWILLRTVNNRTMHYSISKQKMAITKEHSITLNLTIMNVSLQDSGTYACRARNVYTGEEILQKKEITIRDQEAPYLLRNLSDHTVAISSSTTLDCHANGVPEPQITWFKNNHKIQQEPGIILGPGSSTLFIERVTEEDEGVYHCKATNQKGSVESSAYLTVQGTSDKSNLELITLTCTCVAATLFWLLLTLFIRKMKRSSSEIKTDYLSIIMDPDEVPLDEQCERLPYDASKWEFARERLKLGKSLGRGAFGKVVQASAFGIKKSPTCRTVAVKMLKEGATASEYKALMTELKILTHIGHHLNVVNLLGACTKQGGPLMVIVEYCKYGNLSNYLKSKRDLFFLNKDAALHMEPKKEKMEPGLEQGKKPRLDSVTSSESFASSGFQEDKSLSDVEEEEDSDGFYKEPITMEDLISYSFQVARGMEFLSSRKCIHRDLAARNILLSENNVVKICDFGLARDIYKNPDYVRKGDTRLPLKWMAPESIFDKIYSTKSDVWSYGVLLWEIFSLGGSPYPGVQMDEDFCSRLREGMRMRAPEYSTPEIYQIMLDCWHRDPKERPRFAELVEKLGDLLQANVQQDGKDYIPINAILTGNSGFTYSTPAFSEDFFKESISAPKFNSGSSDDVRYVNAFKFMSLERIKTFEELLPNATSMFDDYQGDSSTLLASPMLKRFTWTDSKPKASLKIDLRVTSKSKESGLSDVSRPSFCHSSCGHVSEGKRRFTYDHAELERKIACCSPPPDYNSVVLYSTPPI
Chain of Non-receptor tyrosine-protein kinase TYK2 (Homo sapiens) (P29597 whole entry): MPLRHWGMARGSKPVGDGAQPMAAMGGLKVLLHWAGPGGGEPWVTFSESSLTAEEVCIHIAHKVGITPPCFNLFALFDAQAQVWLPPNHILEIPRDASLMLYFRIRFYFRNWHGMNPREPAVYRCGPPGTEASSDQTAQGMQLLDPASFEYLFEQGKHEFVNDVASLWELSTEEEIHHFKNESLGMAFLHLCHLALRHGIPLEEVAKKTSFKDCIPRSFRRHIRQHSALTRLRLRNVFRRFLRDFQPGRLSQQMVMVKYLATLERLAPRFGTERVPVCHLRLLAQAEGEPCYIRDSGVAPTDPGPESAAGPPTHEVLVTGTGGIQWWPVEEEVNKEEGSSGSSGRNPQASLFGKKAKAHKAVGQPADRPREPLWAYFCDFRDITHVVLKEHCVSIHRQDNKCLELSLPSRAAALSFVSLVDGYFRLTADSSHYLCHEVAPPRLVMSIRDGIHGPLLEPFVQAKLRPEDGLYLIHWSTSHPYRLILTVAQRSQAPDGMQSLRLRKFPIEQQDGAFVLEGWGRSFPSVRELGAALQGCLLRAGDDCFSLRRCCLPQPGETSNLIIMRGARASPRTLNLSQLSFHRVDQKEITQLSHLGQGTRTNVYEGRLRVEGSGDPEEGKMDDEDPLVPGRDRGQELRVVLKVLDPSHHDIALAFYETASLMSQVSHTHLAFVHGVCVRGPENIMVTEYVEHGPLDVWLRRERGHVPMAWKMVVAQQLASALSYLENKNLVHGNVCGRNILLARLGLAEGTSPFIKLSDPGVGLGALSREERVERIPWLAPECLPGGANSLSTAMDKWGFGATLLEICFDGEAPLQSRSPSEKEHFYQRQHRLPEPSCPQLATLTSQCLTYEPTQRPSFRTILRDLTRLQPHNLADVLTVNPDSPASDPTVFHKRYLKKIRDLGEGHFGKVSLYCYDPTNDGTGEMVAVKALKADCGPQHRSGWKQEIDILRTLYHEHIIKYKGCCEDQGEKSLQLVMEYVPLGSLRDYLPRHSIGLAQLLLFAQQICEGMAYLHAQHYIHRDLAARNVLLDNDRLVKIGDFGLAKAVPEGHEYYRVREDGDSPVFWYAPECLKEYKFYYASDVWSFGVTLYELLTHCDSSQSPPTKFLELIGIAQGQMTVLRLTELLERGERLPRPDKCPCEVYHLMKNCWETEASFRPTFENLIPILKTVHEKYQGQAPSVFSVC
Chain of Fibroblast growth factor receptor 4 (Homo sapiens) (P22455 22-802 limits assumed): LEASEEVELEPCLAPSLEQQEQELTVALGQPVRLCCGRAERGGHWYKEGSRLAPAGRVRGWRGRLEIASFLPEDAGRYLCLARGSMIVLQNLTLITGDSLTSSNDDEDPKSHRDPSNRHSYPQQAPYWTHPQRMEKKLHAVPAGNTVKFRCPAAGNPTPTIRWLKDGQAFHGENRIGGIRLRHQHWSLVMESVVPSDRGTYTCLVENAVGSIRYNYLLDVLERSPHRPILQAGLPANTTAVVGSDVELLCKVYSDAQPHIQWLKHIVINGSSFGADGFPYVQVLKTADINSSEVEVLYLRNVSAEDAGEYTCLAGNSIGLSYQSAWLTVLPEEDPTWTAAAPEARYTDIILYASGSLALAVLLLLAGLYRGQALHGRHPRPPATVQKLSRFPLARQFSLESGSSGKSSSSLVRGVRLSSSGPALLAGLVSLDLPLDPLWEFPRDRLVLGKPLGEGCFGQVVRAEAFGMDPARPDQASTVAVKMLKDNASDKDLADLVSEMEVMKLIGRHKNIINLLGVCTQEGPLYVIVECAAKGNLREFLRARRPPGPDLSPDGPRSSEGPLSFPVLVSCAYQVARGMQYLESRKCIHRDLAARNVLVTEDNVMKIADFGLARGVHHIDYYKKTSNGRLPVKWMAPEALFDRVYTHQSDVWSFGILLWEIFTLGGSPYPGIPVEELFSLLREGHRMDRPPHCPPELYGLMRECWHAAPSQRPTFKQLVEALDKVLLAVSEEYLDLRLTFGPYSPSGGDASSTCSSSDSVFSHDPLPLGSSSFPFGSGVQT

With `Cc1ccc(NC(=O)c2ccoc2)cc1-c1ccc(C(=O)NCC2CC2)cc1`, the inhibition stood at 1.63% in assay [1]; 2.23% in assay [2]; 3.07% in [3]; 1.47% in assay [4]; 8.07% in assay [5]; 0.8% in assay [6]. The inhibition in assay [7] was 0.9%; in [8], -5.38%; in assay [9], -0.16%; in assay [10], 0.97%; in assay [11], 3.21%; in assay [12], 3.34%. Besides, the inhibition was 1.5% in assay [13]; -0.49% in assay [14]; 1.63% in [15]; 3.14% in assay [16]; 2.28% in assay [17]; 2.97% in [18]. For the same compound, the inhibition in assay [19] is 1.81%; in assay [20], 0.61%.
Consider `CCc1cccc(CC)c1/C=C/c1cncc(C(=O)NC)c1`, for which the inhibition in [1] was 0.35%; in [2], 3.25%; in assay [3] it was 11.7%; in [4] it was 4.96%; in [5] it was 2.13%; in assay [6], 2.07%. Moreover, the inhibition is 4.49% in assay [7]; 2.46% in [8]; -3.91% in [9]; 1.2% in [10]; 2.78% in [11]; 3.04% in [12]. The inhibition was -1.48% in [13]; 0.45% in [14]; 0.77% in [15]; 3.23% in assay [16]; 2.6% in [17]; 2.71% in assay [18]. The inhibition in assay [19] turned out to be 2.87%; in assay [20], 5.4%.
For `COc1ccc2cc(-c3c(-c4ccncc4)nc(-c4ccc([S+](C)[O-])cc4C)n3C)ccc2c1` (stereo not given), the inhibition in [1] is 2.85%; in assay [2] it was 0.53%; in assay [3], 4.65%; in assay [4], 0.86%; in assay [5] it was 5.84%; in assay [6] it was -0.09%. Moreover, the inhibition was -1% in [7]; 0.23% in [8]; 0.94% in assay [9]; 0.37% in [10]; 2.2% in assay [11]; 3.84% in assay [12]. For the same compound, the inhibition in [13] is 21.3%; in [14] it was -0.83%; in assay [15] it was -0.09%; in assay [16], 0.29%; in [17] it was -0.78%; in assay [18], -0.1%. The inhibition in [19] is -0.41%; in [20], -0.64%.
Regarding `O=C(Nc1n[nH]c2cc(-c3cc(F)ccc3F)ccc12)C1CC1`, the inhibition is 0.78% in [1]; 3.33% in [2]; 7.71% in [3]; 0.6% in [4]; 1.91% in assay [5]; 1.12% in assay [6]. The inhibition in assay [7] is 4.67%; in [8], -5.43%; in [9], -2.35%; in assay [10], 3.8%; in assay [11], 11.7%; in [12], 2.25%. In addition, the inhibition was 8.92% in assay [13]; 0.04% in [14]; -0.4% in [15]; 5.1% in [16]; 7.61% in [17]; 5.62% in assay [18]. The inhibition in [19] is 6.3%; in assay [20] it was -1.79%.
`COc1cc(C)c(N(C)C(=O)CN(C)C)cc1Nc1nc(Nc2cccc(F)c2C(N)=O)c2cc[nH]c2n1`: the inhibition is -2.22% in assay [1]; 0.53% in [2]; 2% in assay [3]; -0.09% in assay [4]; 1.09% in assay [5]; 1.42% in assay [6]. The inhibition was 2.03% in assay [7]; 0.68% in assay [8]; -1.64% in assay [9]; 1.86% in assay [10]; -0.84% in assay [11]; 0.04% in assay [12]. For the same compound, the inhibition was -3.38% in [13]; -1.25% in assay [14]; -6.34% in [15]; 1.62% in assay [16]; 3.95% in [17]; 2.25% in assay [18]. Moreover, the figures for the inhibition in assay [19] and in [20] were 3.53% and -0.36%, respectively.
Take `Fc1ccc(-c2ncn(C3CCNCC3)c2-c2ccnc(Oc3ccc(Oc4ccccc4)cc3)n2)cc1`: the inhibition is 3.31% in assay [1]; -0.13% in assay [2]; 4.83% in assay [3]; -0.48% in assay [4]; 3.29% in assay [5]; 2.97% in assay [6]. Besides, the inhibition in [7] was 1.85%; in [8] it was -3.32%; in assay [9] it was -3.59%; in assay [10], 1.47%; in assay [11], 2.08%; in assay [12], 0.21%. For the same compound, the inhibition in [13] came out at 4.26%; in [14], 0.95%; in [15], 0.36%; in assay [16] it was 6.4%; in assay [17] it was 11.6%; in [18], 4.03%. Further, the inhibition in assay [19] came to 8.67%; in [20], 1.44%.
